Test [1] addresses T1, Aspartate--tRNA(Asp/Asn) ligase (Mycobacterium tuberculosis (strain ATCC 25618 / H37Rv)) (UniProt P9WFW3).
T1 sequence (whole entry): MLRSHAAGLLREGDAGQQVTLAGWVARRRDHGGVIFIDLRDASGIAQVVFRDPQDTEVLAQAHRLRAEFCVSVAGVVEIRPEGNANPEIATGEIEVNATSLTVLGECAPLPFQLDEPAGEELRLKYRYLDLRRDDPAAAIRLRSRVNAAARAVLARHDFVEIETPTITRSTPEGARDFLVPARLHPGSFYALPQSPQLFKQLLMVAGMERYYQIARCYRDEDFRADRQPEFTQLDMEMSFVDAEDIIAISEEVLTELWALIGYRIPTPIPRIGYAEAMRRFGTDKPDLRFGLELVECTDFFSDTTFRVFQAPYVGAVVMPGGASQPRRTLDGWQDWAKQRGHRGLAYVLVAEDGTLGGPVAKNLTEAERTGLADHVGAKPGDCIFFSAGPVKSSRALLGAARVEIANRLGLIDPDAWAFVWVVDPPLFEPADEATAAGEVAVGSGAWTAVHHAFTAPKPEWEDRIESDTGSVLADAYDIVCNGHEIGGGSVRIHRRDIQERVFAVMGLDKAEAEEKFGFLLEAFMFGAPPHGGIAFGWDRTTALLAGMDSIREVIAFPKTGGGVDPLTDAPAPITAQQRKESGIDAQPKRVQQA
The test is described as follows: Assay for Asp RNA synthetase-1 from Mycobacterium tuberculosis. The test is classed as functional. Details: scale not given: direction of the effect not stated beside the values. The settings on record: 30 µM.

In test [2] the target is Shiga toxin 2 (Escherichia coli O157:H7) (UniProt P09385+P09386). Briefly: E. coli 0.157:H7 Shiga Toxin SOP - stx2 screening assay. The test is classed as functional. Also on record: scale not given: direction of the effect not stated beside the values. To be noted: 30 µM.

In the case of `CN(C)CC1CSCCCN1C(=O)Nc1ccc(C(C)(C)C)cc1` (stereo not given), the Percent Effect in test [1] turned out to be 0.656%; in test [2] it was 11.6%.

`CN(Cc1nnc(C2CC2)n1C)C1CCN(Cc2ccc(F)cc2)C1` (stereo not given): the values for the Percent Effect in test [1] and in test [2] were 11.8% and 9.62%, respectively.

`COCC(=O)N(C)Cc1ccc(Cl)c(Cl)c1`: the Percent Effect in test [1] was -3.56%; in test [2], 2.03%.

As to `O=C1CC[C@H]2CN(Cc3ccc(Cl)s3)CC[C@H]2N1CCc1c[nH]cn1`, the Percent Effect in test [1] is 0.912%; in test [2], -115%.

Take `CCc1cnc(N2CCC(=O)N(CC3CC3)C(C(C)C)C2)nc1` (stereo not given): the Percent Effect in test [1] is 1.33%; in test [2], 2.92%.

On to `CC[C@@]1(O)CCN(C(=O)c2ccc(SC)cc2)C[C@H]1O`, for which the Percent Effect was -1.2% in test [1] and 5.8% in test [2].

In the case of `Cn1nc(CNC(=O)c2nc3ccccc3s2)c2c1CCOC2`, the values for the Percent Effect in test [1] and in test [2] were -0.335% and 1.68%, respectively.

Take `O=C(CSc1ccncc1)N1C[C@H]2CC[C@@H]1CN(Cc1cccnc1)C2`: the figures for the Percent Effect in test [1] and in test [2] were 2.67% and -11.3%, respectively.

`CCN(C(=O)CS(=O)(=O)Cc1cc(Cl)c2c(c1)OCCCO2)C1CC1`: the Percent Effect in test [1] was -0.343%; in test [2] it was 4.47%.

`CC(=O)N1CCCC1c1ccc(-c2c(C)noc2C)cn1` (stereo not given): the Percent Effect in test [1] was -1.44%; in test [2], -2.58%.

As to `Cc1ncsc1C(=O)NC1CCN(Cc2ccc(C#N)cc2)CC1`, the Percent Effect is 1.55% in test [1] and -28.6% in test [2].

Take `CC(C)C(Sc1nnnn1C1CC1)C(=O)NCc1cccnc1` (stereo not given): the results for the Percent Effect in test [1] and in test [2] were -3.1% and -4.91%, respectively.

For `CN(Cc1ncc[nH]1)CC(c1cccs1)N1CCOCC1` (stereo not given), the Percent Effect was -3.41% in test [1] and 4.34% in test [2].

Regarding `Cc1ccc(CN2Cc3c(C(=O)N(C)C)nn(C)c3C2)s1`, the Percent Effect in test [1] was 1.3%; in test [2], -23.6%.

For the compound `O=C(NCCNc1ncccn1)Nc1cc(C(F)(F)F)c[nH]c1=O`, the Percent Effect in test [1] is -1.25%; in test [2], 3.13%.

With `Cc1cc(CN2CCN(C(=O)CCc3cccc(F)c3F)CC2)on1`, the results for the Percent Effect in test [1] and in test [2] were -2.44% and -2.21%, respectively.

As for `Cn1cc(-c2nc(CN3CCc4c(ncn4C4CC4)C3)cs2)cn1`, the Percent Effect in test [1] was -0.0232%; in test [2], -83.4%.

With `CCOc1ccc(-c2ccnc(CC)n2)cc1C(=O)O`, the Percent Effect is -3.09% in test [1] and 0.242% in test [2].

On to `CC(C)(C)c1nc(CN2CCC(c3nc4cc(Cl)ccc4o3)CC2)no1`, for which the Percent Effect in test [1] is -2.4%; in test [2] it was -14.9%.

As for `CCOc1ncccc1NC(=O)N1CCCCCC1`, the Percent Effect is 7.43% in test [1] and -2.38% in test [2].

For the compound `CNS(=O)(=O)c1cccc(CNc2nccc(C(F)(F)F)n2)c1`, the Percent Effect in test [1] is 3.75%; in test [2] it was 4.67%.

As to `COCC1CC2(CCN(Cc3ccc(OC)cc3)CC2)CN1C(C)C` (stereo not given), the results for the Percent Effect in test [1] and in test [2] were -1.24% and 1.66%, respectively.

`CCc1nc(NCC(=O)N2CCOCC2)c2c(n1)c(C)nn2CC`: the Percent Effect in test [1] was -2.73%; in test [2] it was -15.5%.

As for `COc1cc(CN2CCN(c3cccc(OC)c3)C(=O)C2)cc(OC)c1`, the Percent Effect in test [1] was -1.98%; in test [2], -8.17%.

Take `COc1ccc(CN2CCN(C(C)=O)CC3(CC(=O)N(C)C3)C2)cc1` (stereo not given): the Percent Effect in test [1] was 1.68%; in test [2], -5.8%.

For `CCS(=O)(=O)CCn1ccc(NC(=O)CCc2cccc(C)c2)n1`, the Percent Effect was 2.58% in test [1] and -19.5% in test [2].

`Cc1c[nH]cc1C(=O)N1CCN(Cc2nc(C(C)C)no2)CC1`: the Percent Effect is -3.47% in test [1] and 9.19% in test [2].

As for `COC(=O)Cn1cccc(S(=O)(=O)N2CCC(C)CC2)c1=O`, the Percent Effect in test [1] is -4.76%; in test [2], -36.3%.

Take `CCn1ncc2c1CCCC2NCc1ccc(OC)c(C)c1` (stereo not given): the Percent Effect in test [1] was -4.46%; in test [2], -11.4%.

As to `O=C(c1cccs1)N1C[C@H]2CC[C@@]3(N=C(c4ccccc4)NC3=O)[C@H]2C1`, the Percent Effect is -3.42% in test [1] and -42.8% in test [2].

Turning to `CCN(CC)C(=O)CN(C)C1CCc2ccccc21` (stereo not given), the Percent Effect is -4.5% in test [1] and 14.4% in test [2].

As for `CCN1CCN(C(=O)c2nc(C)n(-c3ccccc3Cl)n2)CC1`, the Percent Effect in test [1] is -3.15%; in test [2] it was 0.607%.

Turning to `Cc1cnc(CNC(=O)NCc2cccnc2N(C)C)s1`, the Percent Effect in test [1] was -2.25%; in test [2] it was -0.447%.

With `OC(CN1CCCCCCC1)c1ccc(F)cc1` (stereo not given), the Percent Effect was -2.26% in test [1] and 10.8% in test [2].

Take `COCC(c1cccc(C(F)(F)F)c1)N(C)C(=O)c1cc(C)no1` (stereo not given): the Percent Effect in test [1] was -1.95%; in test [2], 27.2%.

Regarding `O=C(NCc1cnc2n1CCN(Cc1ccsc1)CC2)C1CCC1`, the Percent Effect in test [1] was determined as 3.57%; in test [2] it was 4.16%.

On to `O=S(=O)(C1CC1)N1CCOCC2(CCN(c3ccccn3)C2)C1` (stereo not given), for which the Percent Effect in test [1] was 8.28%; in test [2], -47.5%.

As for `c1ccc(N2CCCC3(COCCN(c4nccs4)C3)C2)nc1` (stereo not given), the values for the Percent Effect in test [1] and in test [2] were 3.08% and -3.13%, respectively.

Consider `CCCn1ncc2c(C(=O)Nc3n[nH]c(SC)n3)cc(C3CC3)nc21`, for which the Percent Effect was -6.49% in test [1] and -0.011% in test [2].

For `CC(C)C(=O)NCCCn1ncc2c(Cl)cccc21`, the Percent Effect was 16.5% in test [1] and -6.02% in test [2].

As to `Cc1ncc(-c2ccnc(N3CCCCCC3)n2)c(-c2cccnc2)n1`, the Percent Effect in test [1] is 7.25%; in test [2] it was -25.4%.

Consider `COCc1ccccc1C(=O)NCCCN1CCCC1C(=O)N(C)C` (stereo not given), for which the Percent Effect in test [1] is 5.84%; in test [2], -26.7%.

`Cc1cc(C)cc(OCCC(=O)N2CCOCC2c2ncon2)c1` (stereo not given): the Percent Effect in test [1] worked out at 5.48%; in test [2], 33.2%.

For `Cc1nc(N2CCCCC2)ncc1-c1cc(O)[nH]n1`, the Percent Effect in test [1] was -0.348%; in test [2] it was -1.17%.

`Cc1nc(NCCc2ccc(Cl)cc2)cc(C(=O)N2CCOCC2)n1`: the figures for the Percent Effect in test [1] and in test [2] were 12.1% and -64.7%, respectively.

Take `COc1ccc(C(CO)NC(=O)Nc2cccnc2)cc1` (stereo not given): the results for the Percent Effect in test [1] and in test [2] were -1.35% and -19.2%, respectively.

As to `CCCC(Nc1c(C#N)c(=O)n(C)c(=O)n1C)c1ccc(F)cc1F` (stereo not given), the values for the Percent Effect in test [1] and in test [2] were -3.88% and 4.48%, respectively.

As to `CC(C)CC(CNC(=O)NCc1cc[nH]n1)N1CCOCC1` (stereo not given), the figures for the Percent Effect in test [1] and in test [2] were -6.68% and -30.7%, respectively.

Regarding `O=S(=O)(c1ccccc1)N1CCN(CCn2ccnc2)CC1`, the values for the Percent Effect in test [1] and in test [2] were -3.1% and 2.08%, respectively.

As for `Cc1ccc(C(=O)N2C[C@H]3CCC[C@@]3(COCc3cccnc3)C2)s1`, the Percent Effect in test [1] is 6.3%; in test [2], -7.06%.

(Values after ChEMBL document CHEMBL3988442, “University of Dundee, Small-Polar-MMV Screening Library” (2021).)
